Among all 5,500 compounds or so, about 2,000 (36%) were called active. Inconclusive results (about 18%) are left out. No stated cut-off is given here; in the data, active means normalized growth mostly below about 0.91 (no sharp cut-off); inconclusive means no clear call, values can overlap the other calls; inactive means mostly above about 0.92. The list shows a part of the results.
Assay: chemical genetic growth profiling, strain panel (AID 1159580);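 further: tested at 20 µM; growth read once vehicle control cultures reached saturation at 30 °C; 1 = growth at the plate median or of vehicle wells; lower values mean less growth of the strain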
Details: growth OD

Measured: normalized growth

CC1(C)O[C@@H]2CC3C4C[C@H](F)C5=CC(=O)CC[C@]5(C)C4[C@@H](O)C[C@]3(C)[C@]2(C(=O)CO)O1 (some centres not stated)
inactive: S. cerevisiae deletion strains, locus YJR075W, strain HOC1, hits give low values 1.01 | S. cerevisiae deletion strains, locus YKL009W, strain mrt4, hits give low values 0.999 | S. cerevisiae deletion strains, locus YKL068W, hits give low values 1.02 | S. cerevisiae deletion strains, locus YKL085W, strain MDH1 (second series), hits give low values 1 | S. cerevisiae deletion strains, locus YKL085W, strain MDH1, hits give low values 1 | S. cerevisiae deletion strains, locus YKL160W, strain elf1, hits give low values 0.988 | S. cerevisiae deletion strains, locus YKL190W, strain CNB1, hits give low values 1.02 | S. cerevisiae deletion strains, locus YKR001C, strain vps1, hits give low values 1.01 | S. cerevisiae deletion strains, locus YKR026C, strain gcn3, hits give low values 1 | S. cerevisiae deletion strains, locus YKR091W, strain srl3, hits give low values 0.997 | S. cerevisiae deletion strains, locus YLL001W, strain dnm1, hits give low values 0.977 | S. cerevisiae deletion strains, locus YLL026W, hits give low values 1.01 | S. cerevisiae deletion strains, locus YLL041C, strain sdh2, hits give low values 1.01 | S. cerevisiae deletion strains, locus YLR027C, strain aat2, hits give low values 1.02 | S. cerevisiae deletion strains, locus YLR039C, strain RIC1, hits give low values 1.03 | S. cerevisiae deletion strains, locus YLR058C, strain SHM2, hits give low values 1.02 | S. cerevisiae deletion strains, locus YLR102C, strain apc9, hits give low values 1.01 | S. cerevisiae deletion strains, locus YLR113W, strain HOG1, hits give low values 1.02 | S. cerevisiae deletion strains, locus YLR221C, strain rsa3, hits give low values 0.999 | S. cerevisiae deletion strains, locus YLR258W, strain gsy2, hits give low values 1.02 | S. cerevisiae deletion strains, locus YLR262C, strain YPT6 (second series), hits give low values 0.988 | S. cerevisiae deletion strains, locus YLR262C, strain YPT6, hits give low values 1.04 | S. cerevisiae deletion strains, locus YLR268W, strain sec22, hits give low values 1.01 | S. cerevisiae deletion strains, locus YLR320W, strain mms22, hits give low values 0.985 | S. cerevisiae deletion strains, locus YLR330W, strain CHS5, hits give low values 1.01 | S. cerevisiae deletion strains, locus YLR342W, strain FKS1 (second series), hits give low values 0.997 | S. cerevisiae deletion strains, locus YLR342W, strain FKS1, hits give low values 1.01 | S. cerevisiae deletion strains, locus YLR357W, strain rsc2, hits give low values 0.968 | S. cerevisiae deletion strains, locus YLR370C, strain arc18, hits give low values 1 | S. cerevisiae deletion strains, locus YLR371W, strain rom2, hits give low values 1 | S. cerevisiae deletion strains, locus YLR384C, strain iki3, hits give low values 0.986 | S. cerevisiae deletion strains, locus YLR418C, strain cdc73, hits give low values 1.01 | S. cerevisiae deletion strains, locus YML016C, strain PPZ1, hits give low values 1.01 | S. cerevisiae deletion strains, locus YML032C, strain rad52, hits give low values 0.996 | S. cerevisiae deletion strains, locus YML120C, strain ndi1, hits give low values 1.01 | S. cerevisiae deletion strains, locus YML124C, strain tub3, hits give low values 1.01 | S. cerevisiae deletion strains, locus YMR058W, strain fet3, hits give low values 1.02 | S. cerevisiae deletion strains, locus YMR078C, strain ctf18, hits give low values 1.01 | S. cerevisiae deletion strains, locus YMR125W, strain sto1, hits give low values 1.02 | S. cerevisiae deletion strains, locus YMR129W, hits give low values 1.02 | S. cerevisiae deletion strains, locus YMR205C, strain PFK2, hits give low values 1.01 | S. cerevisiae deletion strains, locus YMR223W, strain ubp8, hits give low values 0.993 | S. cerevisiae deletion strains, locus YMR231W, strain pep5, hits give low values 1 | S. cerevisiae deletion strains, locus YMR263W, strain SAP30, hits give low values 1.02 | S. cerevisiae deletion strains, locus YMR307W, strain GAS1, hits give low values 1.01 | S. cerevisiae deletion strains, locus YNL067W, strain RPL9B, hits give low values 1.01 | S. cerevisiae deletion strains, locus YNL071W, strain lat1, hits give low values 1.01 | S. cerevisiae deletion strains, locus YNL128W, strain TEP1, hits give low values 1.02 | S. cerevisiae deletion strains, locus YNL153C, strain GIM3, hits give low values 1.01 | S. cerevisiae deletion strains, locus YNL183C, strain NPR1, hits give low values 0.931 | S. cerevisiae deletion strains, locus YNL209W, strain ssb2, hits give low values 0.999 | S. cerevisiae deletion strains, locus YNL233W, strain BNI4, hits give low values 1.01 | S. cerevisiae deletion strains, locus YNL248C, strain rpa49, hits give low values 0.987 | S. cerevisiae deletion strains, locus YNL250W, strain rad50, hits give low values 1 | S. cerevisiae deletion strains, locus YNL271C, strain bni1, hits give low values 1.01 | S. cerevisiae deletion strains, locus YNL298W, strain CLA4, hits give low values 1 | S. cerevisiae deletion strains, locus YNL307C, strain MCK1, hits give low values 1.01 | S. cerevisiae deletion strains, locus YNL322C, strain KRE1 (second series), hits give low values 0.993 | S. cerevisiae deletion strains, locus YNL322C, strain KRE1, hits give low values 1.02 | S. cerevisiae deletion strains, locus YNR049C, strain mso1, hits give low values 1 | S. cerevisiae deletion strains, locus YNR052C, strain pop2, hits give low values 0.999 | S. cerevisiae deletion strains, locus YOL006C, strain TOP1, hits give low values 1.04 | S. cerevisiae deletion strains, locus YOL012C, strain htz1 0.952 | S. cerevisiae deletion strains, locus YOL147C, strain pex11, hits give low values 1.01 | S. cerevisiae deletion strains, locus YOR001W, strain rrp6, hits give low values 1 | S. cerevisiae deletion strains, locus YOR061W, strain CKA2, hits give low values 1.01 | S. cerevisiae deletion strains, locus YOR069W, strain VPS5, hits give low values 1.01 | S. cerevisiae deletion strains, locus YOR070C, strain gyp1, hits give low values 1.01 | S. cerevisiae deletion strains, locus YOR080W, strain dia2, hits give low values 1.02 | S. cerevisiae deletion strains, locus YOR083W, strain WHI5, hits give low values 0.946 | S. cerevisiae deletion strains, locus YOR106W, strain vam3, hits give low values 1.01 | S. cerevisiae deletion strains, locus YOR136W, strain idh2, hits give low values 0.994 | S. cerevisiae deletion strains, locus YOR144C, strain elg1, hits give low values 1 | S. cerevisiae deletion strains, locus YOR184W, strain ser1, hits give low values 1 | S. cerevisiae deletion strains, locus YOR231W, strain MKK1, hits give low values 1.03 | S. cerevisiae deletion strains, locus YOR265W, strain rbl2, hits give low values 1.01 | S. cerevisiae deletion strains, locus YOR270C, strain vph1, hits give low values 1.03 | S. cerevisiae deletion strains, locus YOR290C, strain snf2, hits give low values 1.01 | S. cerevisiae deletion strains, locus YOR316C, strain cot1, hits give low values 1.01 | S. cerevisiae deletion strains, locus YPL051W, strain arl3, hits give low values 1.01 | S. cerevisiae deletion strains, locus YPL055C, strain LGE1, hits give low values 1.04 | S. cerevisiae deletion strains, locus YPL078C, strain atp4, hits give low values 1.01 | S. cerevisiae deletion strains, locus YPL106C, strain sse1, hits give low values 0.973 | S. cerevisiae deletion strains, locus YPL240C, strain hsp82, hits give low values 1 | S. cerevisiae deletion strains, locus YPL241C, strain CIN2, hits give low values 0.962 | S. cerevisiae deletion strains, locus YPL256C, strain CLN2, hits give low values 1.03 | S. cerevisiae deletion strains, locus YPR119W, strain clb2, hits give low values 1 | S. cerevisiae deletion strains, locus YPR141C, strain kar3, hits give low values 1.01 | S. cerevisiae deletion strains, locus YPR163C, strain tif3, hits give low values 1 | S. cerevisiae deletion strains, locus YPR167C, strain met16, hits give low values 1 | S. cerevisiae deletion strains, strain wtn01, hits give low values 1.01 | S. cerevisiae strains, strain wild type, hits give low values 1.02

— PubChem BioAssay AID1159580 (chemical genetic matrix, 2015)
